Rows were chosen to be rich in hits. Some 9.9% of all compounds tested hit in one or more screens of this group.
Tau fluor counter – counter-screen for tau fibril formation inhibitors; tau K18 P301L Alexa594 fluorescence, heparin fibrillization; Potency, µM (doses to about 57.7 µM), inactives show at the top dose activity change, negative = decrease; 280,000 compounds, 0.93% hits; AID 1463; further: nearly all actives have a fitted effect of over 55% in size
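Human K18 P301L tau (15 uM unlabeled plus 0.24 uM Alexa 594-labeled, final) in 100 mM sodium acetate pH 7 was mixed with compound and 20 uM heparin and incubated 6 hr at 37 C.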
Tau fibril ThT – inhibitors of human tau fibril formation, thioflavin T binding. P10636. AID 1460. recombinant tau K18 P301L (four-repeat tau fragment), heparin-induced fibrillization, ThT fluorescence. 270,000 compounds, 2.1% hits. Potency, µM (top dose mostly 57.4 µM), for the others: top-dose activity, negative = inhibition, actives largely listed as inhibitors; further: nearly all actives have a fitted effect of over 55% in size
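Tau K18 P301L fragment (15 uM unlabeled plus 0.24 uM Alexa 594-labeled) in 100 mM sodium acetate pH 7 with compound, fibrillization induced by 20 uM heparin for 6 hr at 37 C. Thioflavin T (30 uM) added, fluorescence read after 1 hr (ex 450, em 510 nm).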
ALDH1A1 inh – blocks purified human ALDH1A1 activity; Purified ALDH1A1, NADH fluorescence, propionaldehyde substrate; AID 1030; Potency, µM (highest dose often 75.3 µM), without a hit: at the highest dose activity, negative = inhibition, usual class: inhibitors; P00352; 220,000 compounds, 7.3% hits; active means well fitted inhibition curve with a large enough effect, not every such curve was filed as active; inconclusive means small, poorly fitted or top-dose-only effect, or another doubt; inactive means no such curve, though single readings can be large or run the other way;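 further: plate controls were no enzyme wells and a reference inhibitor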
Target sequence (P00352 whole entry, looked up): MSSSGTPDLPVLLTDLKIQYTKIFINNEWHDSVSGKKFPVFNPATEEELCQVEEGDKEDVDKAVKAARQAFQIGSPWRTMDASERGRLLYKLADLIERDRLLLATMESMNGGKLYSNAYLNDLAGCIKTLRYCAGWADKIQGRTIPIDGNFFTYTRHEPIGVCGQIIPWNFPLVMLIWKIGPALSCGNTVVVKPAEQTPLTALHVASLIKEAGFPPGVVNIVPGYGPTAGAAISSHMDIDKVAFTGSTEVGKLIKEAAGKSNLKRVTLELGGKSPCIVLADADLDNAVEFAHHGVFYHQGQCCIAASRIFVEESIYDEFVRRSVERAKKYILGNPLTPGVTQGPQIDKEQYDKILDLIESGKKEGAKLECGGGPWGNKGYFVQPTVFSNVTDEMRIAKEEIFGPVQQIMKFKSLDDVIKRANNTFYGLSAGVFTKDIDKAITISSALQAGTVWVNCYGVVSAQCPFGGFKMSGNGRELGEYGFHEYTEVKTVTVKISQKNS
HPGD block – blocks human HPGD enzyme activity; purified HPGD, NADH fluorescence kinetic, PGE2 substrate; 150,000 compounds, 4.3% hits; Potency, µM, inactives show at the top dose activity change, negative = inhibition, hits mostly inhibitors; P15428; active means well fitted inhibition curve with a large enough effect, not every such curve was filed as active; inconclusive means small, poorly fitted or top-dose-only effect, or another doubt; inactive means no such curve, though single readings can be large or run the other way
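NADH formation kinetics: reaction with 30 uM PGE2 and 1 mM NAD+ (final), 20 nM enzyme, Tris-HCl pH 8 with Tween 20, after 15 min compound preincubation at room temperature. Fluorescence change, last versus first of five reads.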
JMJD2E inh – inhibitors of human JMJD2E histone demethylase. 230,000 compounds, 1.6% hits. B2RXH2. Potency, µM (titrated, usually from 57.1 µM), for inactives: at the highest dose activity change, negative = inhibition, hits mostly inhibitors. JMJD2E catalytic domain, FDH-coupled NADH fluorescence (FDH is formaldehyde dehydrogenase);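 further: 0% = wells with enzyme and -100% = buffer wells without enzyme; nearly all actives have a fitted effect of over 50% in size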
Tau fibril FP – blocks human tau fibril formation measured by polarization; P10636; Potency, µM (highest dose often 57.7 µM), inactives show at the top dose activity, negative = inhibition, hits mostly inhibitors; K18 P301L tau heparin fibrillization, Alexa594 FP, 6 h; 280,000 compounds, 0.39% hits; further: nearly all actives have a fitted effect of over 55% in size
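Recombinant K18 P301L […], labeled with Alexa 594 at 0.24 uM over 15 uM unlabeled; heparin inducer 20 uM final; 37 C, 6 hr; FP endpoint.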
Active calls of the source: *; ! = not confirmed by another sample; [ ] = remark or other dose. Unless noted, the call rests on the fitted dose curve; in most records, active means well fitted curve in the direction sought with a large enough effect; inconclusive means small, poorly fitted or top-dose-only effect, or another doubt; inactive means no such curve, though single readings can be large; an effect the other way counts as inactive or inconclusive. Unless noted, on the % scale 0 is the no-effect control and ±100 the full control effect; potency means the concentration at half of the fitted maximal effect.

COC(=O)c1ccc(NC2c3ncccc3C(=O)N2Cc2cccs2)cc1 (centres undefined) was read as Tau fluor counter -11%, Tau fibril ThT -10%, ALDH1A1 inh inconclusive, JMJD2E inh inconclusive and Tau fibril FP -8%.
`COc1ccc(N2C(=O)C3C(c4ccc(C(=O)O)cc4)NC(Cc4ccccc4)(C(=O)O)C3C2=O)c([N+](=O)[O-])c1` (centres undefined) gave Tau fluor counter -4%, Tau fibril ThT -14%, ALDH1A1 inh 11µM*, JMJD2E inh -28% and Tau fibril FP -8%.
`CCC1CCCCN1CC(=O)N1CCCc2c1c(=O)oc1ccc(OCc3ccccc3)cc21` (centres undefined) gave Tau fluor counter -7%, Tau fibril ThT -15% and Tau fibril FP 8%.
Screening O=C(N/N=C/c1cccs1)c1cccc(NC(=O)c2ccccc2Cl)c1 returned Tau fluor counter -13%, Tau fibril ThT -12%, ALDH1A1 inh 16µM*, HPGD block -15%, JMJD2E inh -6% and Tau fibril FP -5%.
For Clc1ccc2ncc(-c3nnnn3-c3ccccc3)c(-c3ccccc3)c2c1 the results were Tau fluor counter -13%, Tau fibril ThT -13%, ALDH1A1 inh 11µM*, HPGD block -10%, JMJD2E inh -6% and Tau fibril FP 2%.
Screening O=C(CSc1ncc(-c2ccc(Cl)cc2)[nH]1)Nc1ccccc1F returned Tau fluor counter 14µM*[quencher], Tau fibril ThT -22% and Tau fibril FP -4%.
Screening Cc1ccccc1OCCn1c(-c2ccc(Cl)cc2)nc2ccccc2c1=O returned Tau fluor counter -16%, Tau fibril ThT -18% and Tau fibril FP inconclusive.
For CCCCC/C=C/C=C1/C(=O)C=C[C@@H]1C/C=C\CCCC(=O)O the results were Tau fluor counter -4%, Tau fibril ThT 16µM*!, ALDH1A1 inh -1%, HPGD block -18%, JMJD2E inh -12% and Tau fibril FP inconclusive.
For CC(C)CCNC(=O)C1CC(c2ccccc2C(F)(F)F)=NO1 (centres undefined) the results were Tau fluor counter 18%, Tau fibril ThT 16%, JMJD2E inh -5% and Tau fibril FP 4%.
For O=C(Nc1nnc(SCc2cc(=O)n3cc(Cl)ccc3n2)s1)c1cccc(F)c1 the results were Tau fluor counter -8%, Tau fibril ThT 2% and Tau fibril FP -9%.
c1coc(-c2ccnc3ncnn23)c1 was read as Tau fluor counter -9%, Tau fibril ThT -8%, ALDH1A1 inh inconclusive, JMJD2E inh inconclusive and Tau fibril FP 5%.
Screening CCOc1ccccc1NC(=S)/C(=C(\[O-])c1ccc2c(c1)OCCO2)[n+]1ccc(CC)cc1 returned Tau fluor counter -19%, Tau fibril ThT inconclusive, ALDH1A1 inh 20µM*, HPGD block inconclusive, JMJD2E inh inconclusive and Tau fibril FP inconclusive.
`COCCN=c1scc(-c2ccccc2)n1/N=C/c1c[nH]c2ccccc12` gave Tau fluor counter 10µM*[quencher], Tau fibril ThT 13µM*, ALDH1A1 inh inconclusive, HPGD block -17%, JMJD2E inh 0% and Tau fibril FP inconclusive.
`CC(=O)OC[C@@H]1O[C@@H](O/N=C2/C[C@@H](O)[C@@H](O)[C@@H]3[C@@H]4C(=O)N(C(C)(C)C)C(=O)[C@H]4CC[C@H]23)[C@H](OC(C)=O)[C@H](OC(C)=O)[C@@H]1OC(C)=O` gave Tau fluor counter inconclusive, Tau fibril ThT inconclusive, ALDH1A1 inh 9%[13.5 µM] and Tau fibril FP inconclusive.
CC1CCCN(C(=O)C2CCC(CNc3c(N4CCCCC4)c(=O)c3=O)CC2)C1 (centres undefined) was read as Tau fluor counter 1%, Tau fibril ThT 0%, JMJD2E inh -1% and Tau fibril FP 2%.
For COc1cc(C(=O)NC(=S)Nc2ccc3oc(=O)ccc3c2)cc(OC)c1OC the results were Tau fluor counter -2%, Tau fibril ThT 0%, ALDH1A1 inh -1%, HPGD block -7%, JMJD2E inh -4% and Tau fibril FP -13%.

Screening results (PubChem BioAssay)
